D3 antag = blocks the human D3 dopamine receptor | P35462 | D3R cells, DiscoveRx beta-arrestin luminescence, antagonist mode; active compounds read low | max response, negative = inhibition, % | 2.5% of 360,000 active; in the data active = max response below about -50%; inconclusive = no clear call, values can overlap the other calls; also: % is scaled to controls: 0 for no effect and ±100 for the full control effect
Target sequence (P35462 whole entry, looked up): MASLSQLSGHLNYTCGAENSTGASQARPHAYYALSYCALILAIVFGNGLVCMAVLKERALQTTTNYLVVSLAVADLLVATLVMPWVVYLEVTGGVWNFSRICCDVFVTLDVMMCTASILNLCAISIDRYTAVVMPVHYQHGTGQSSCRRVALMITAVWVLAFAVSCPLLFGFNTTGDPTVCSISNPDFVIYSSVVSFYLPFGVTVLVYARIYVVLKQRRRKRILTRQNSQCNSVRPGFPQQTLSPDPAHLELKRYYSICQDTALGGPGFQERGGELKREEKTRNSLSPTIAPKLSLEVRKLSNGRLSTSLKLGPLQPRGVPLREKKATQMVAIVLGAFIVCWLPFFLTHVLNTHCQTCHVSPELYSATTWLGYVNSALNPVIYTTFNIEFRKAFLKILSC
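Cells plated overnight at 1500 cells/well, then exposed to library compounds with dopamine controls for 90 minutes at 37 degrees C. DiscoveRx reagent added for 30–60 minutes at room temperature; luminescence read, quantitative HTS format.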
Integrin act MD = activates integrin-mediated alleviation for muscular dystrophy. alpha7betagal myoblasts, beta-gal FDG fluorescence, 48 h. 0.064% of 350,000 active. AID 624291. Potency, µM (highest dose often 38.3 µM), inactives show at the highest dose activation, usual class: activators; active = well fitted activation curve with a large enough effect; inconclusive = small, poorly fitted or top-dose-only effect; inactive = no such curve, though single readings can be large or run the other way;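 also: potency is read from the fitted curve at half-maximal effect; 100% = response of the positive control SU9516; nearly all actives have a fitted effect of over 60% in size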
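Alpha7betagal+/- myoblasts (passage 13) were plated 16-24 hr, then exposed to compounds (1:260 dilution of DMSO stock) for 48 hours at 37C. After MPER lysis, β-galactosidase reporter activity was read as FDG fluorescence (ex 480/em 540) after 30 minutes.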
D3 ag = agonists of human D3 dopamine receptor | D3R DiscoveRx beta-arrestin cells, luminescence, 90 min | max activation, % | 0.58% of 410,000 active | P35462; in the data active = max activation above about 30%; also: 0% is about no effect
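Agonist mode: compounds and dopamine controls were applied to plated cells for 90 min at 37 degrees C after an overnight attachment at 1500 cells/well. Luminescent read-out followed 30 - 60 minutes at room temperature with DiscoveRx detection reagent.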
An asterisk follows results filed as active; ? = inconclusive; . = not tested or not shown; [ ] = remark or other dose. In the library only some 2.9% were active in any assay of this set; here they are far more common.

SMILES | D3 antag | Integrin act MD | D3 ag
COc1cc(NS(=O)(=O)c2cc3[nH]c(=O)[nH]c3cc2C)cc(OC)c1OC | . | . | 2
COc1ccc(N2CCN(C(=O)CSc3nnc4n3C(C)(C)Cc3ccccc3-4)CC2)cc1 | 44 | -3% | 28
Nc1c(C(=O)Nc2ccc(Br)cc2)sc2nc(N3CCOCC3)c3c(c12)CCCC3 | 6 | 8% | 0
CCOC(=O)c1c(C)sc2c1N(C(=O)CCl)c1cc(Cl)ccc1S2 | -60* | -46% | -1
CC(C)(C)c1nc(CN2CCOCC2)cc(CN2CCOCC2)c1O | -70* | -26% | -3
Cc1cccc(OCc2nn[nH]n2)c1C | -12 | 11% | 68*
CCCC(=O)N1CCN(C2=NS(=O)(=O)c3ccccc32)CC1 | 14 | -12%[7.66 µM] | 7
CCOC(=O)C1CCCN(CCC(=O)Nc2cc(C)ccc2C)C1 (stereo not given) | ? | -4% | -2
Cc1cc(Br)ccc1OCCN1CCCC1 | -69* | -3% | -3
Fc1cccc(CNCc2ccc3c(c2)OCO3)c1 | -16 | 6% | -13
Cc1ccc(NC(=O)[C@H](NC(=O)[C@@H]2Cc3ccccc3CN2)c2ccccc2)c(C)c1 | -23 | -25% | 0
Cc1ccc(-n2nnc3c(=O)n(Cc4cc(C)ccc4C)cnc32)cc1 | -68* | 24% | -7
Nc1ccc(S(=O)(=O)C(F)(F)F)cc1N | 53 | 0% | 19
CC(=O)c1c(C)[nH]c(C(=O)OCC(=O)NCC(C)C)c1C | 10 | -9% | 3
COC(=O)N/N=C/c1cc(N=Nc2ccccc2Cl)ccc1O | -91* | -25% | -22
CCc1nnc(SCC(=O)Nc2ccc(N3CCOCC3)cc2)n1C | 8 | 3% | 7
NC(=O)c1c(NC(=O)c2cc3ccccc3o2)sc2c1CCC2 | 3 | 8% | 1
CNC(=S)NN(C)c1nc(C)cc(C)n1 | 0 | 1% | -1
CC(C)c1ccc(OC(=O)c2cc(-c3ccc(Cl)cc3)on2)cc1 | . | . | -6
COc1cccc(NC(=O)C2(C)CCN2C(=O)CCc2ccc(Cl)cc2Cl)c1 (stereo not given) | -60* | . | -5
CN(C)CCC(=O)c1ccc2c(c1)OCO2 | -61* | -69% | -2
CC(C)OC(=O)c1nnn(-c2nonc2N)c1CN1CCc2ccccc2C1 | 0 | -16% | 2
COC(=O)c1ccc(OCCCCN(C)Cc2ccccc2)cc1 | -29 | -2% | -28
CC(C)(C)c1ccc(C(=O)NCCOc2ccccc2)cc1 | -19 | 3% | 4
CCN(C(=O)CN1C(=S)NC(C)(C)CC1C)c1ccc(C)c(C)c1 (stereo not given) | 0 | -15% | 0
SMILES | D3 antag | Integrin act MD | D3 ag
CCCOC(=O)C1=C(C)NC2=C(C(=O)CCC2)C1c1cccc(OC)c1OC (stereo not given) | -19 | 9% | -2
c1ccc(-c2nnc3oc(-c4cccs4)nn23)cc1 | 10 | -20% | 1
Cc1ccc(/C=C/C(=O)NC2CCCCCCC2)o1 | -61* | -41% | -18
Cc1ccc(CNC(=O)Cn2cc(C(=O)c3ccc(F)cc3)c(=O)c3ccc(C)nc32)cc1 | . | . | -7
O=C(NCCc1c[nH]c2ccccc12)C1CCC(=O)N(CCc2cccc(F)c2)C1 (stereo not given) | 0 | -14% | 1
C=CC[C@@H](CC(=O)NCCO)C(=O)N[C@@H](COC(=O)[C@@H](CC=C)Cc1ccc(F)cc1)Cc1c[nH]c2ccccc12 | 10 | 3% | 3
Cc1ccc2[nH]c(=O)c(CN(CCc3ccccc3)C(=O)N3CCOCC3)cc2c1 | 4 | 12% | -6
COc1ccc(Cn2c(O)c(C=Nc3ccccc3C(=O)O)c3ccccc3c2=O)cc1 | 67 | -24% | 23
CC(C)NC(=O)c1cc(C2CCCCN2C(=O)CCCc2ccccc2)on1 (stereo not given) | 0 | . | 10
CN(Cc1ccccc1)C(=O)Nc1ccc(Cl)cc1 | 0 | -22% | -4
O=C(Cc1ccccc1)Nc1cccc([N+](=O)[O-])c1 | -3 | 3% | -4
COCCNC(=O)CCc1nc2cccnc2n1Cc1ccc(OC)cc1 | -4 | 3% | -2
OC(COCc1ccccc1)CN1CCN(c2ccccc2)CC1 (stereo not given) | ? | 0% | 11
COc1cc(C(=O)N(CCc2ccccc2)C2=CC3CCC(C2)N3C)cc(OC)c1OC (stereo not given) | 6 | -4% | -1
O=c1cc(CN2CCN(CCO)CC2)c2cc3c(cc2o1)CCC3 | ? | 13% | -6
CN1CCN(C2=C(Cl)C(=O)N(CCc3ccccc3)C2=O)CC1 | -71* | -49% | -6
CC(=O)c1ccc(NC(=O)C(C)Nc2ccc(Cl)cc2)cc1 (stereo not given) | -56* | 10% | -12
CCC(=O)NC1=C(Cl)C(=O)C(NC(=O)CC)=C(Cl)C1=O | -62* | -62% | 0
Cc1nnc(Sc2cc(NCCCO)c([N+](=O)[O-])c3nonc23)s1 | -97* | -65% | -25
Cc1cc(C)c2ccc(C(=O)O)nc2c1O | -63* | -13% | -6
O=S(=O)(c1ccc(NC(=S)N/N=C/c2ccc(O)c(O)c2)cc1)N1CCOCC1 | -1 | 8% | 1
O=C(NCCN1CCCCC1)Nc1ccccc1 | -17 | -4% | -24
O=C(O)CSc1cc(C(=O)c2cc(F)ccc2O)cn2c(=O)c3c(-c4ccccc4)csc3nc12 | 4 | ? | -6
CN(CCOc1ccc(Br)cc1)CC(O)COc1ccc(C#N)cc1 (stereo not given) | 0 | -38% | -21
CS(=O)(=O)c1ccc(Sc2nc3ccccc3s2)c([N+](=O)[O-])c1 | -15 | -53% | -1
SMILES | D3 antag | Integrin act MD | D3 ag
Cc1[nH]n(-c2ccccc2)c(=O)c1Sc1ccc(Cl)cc1 | -16 | 11% | -1
CC(=O)c1ccc(NC(=O)CSc2ccc3nnc(-c4ccccn4)n3n2)cc1 | -8 | -6% | 3
CCCN1C2CCCC1CC(NC(=O)c1ccccc1OC)C2 (stereo not given) | -23 | ? | -24
COc1cc(CCC(=O)OCC(=O)Nc2nc(C)c(Cl)cc2Cl)cc(OC)c1OC | 23 | 37% | 7
O=C1CC(=O)OC(c2ccc([N+](=O)[O-])cc2)O1 | -87* | -66% | -10
CCOc1cc(CNCc2cccs2)ccc1OCC(=O)NC(C)(C)C | -18 | -18% | -6
N#Cc1c(NC(=O)CSCC(=O)O)sc2c1CCCC2 | -2 | -10% | 1
Cc1nnc(NC(=O)CSc2nnc(CNC(=O)c3ccccc3F)n2C(C)C)s1 | 4 | 8% | 1
COc1ccc(CCNC(=O)c2c(O)c3ccccc3n(C)c2=O)cc1 | 6 | 23% | 37*
CC(C)(C)CNC(=O)c1cccc2c1C(=O)c1ccc(-c3cc4ccccc4o3)cc1S2(=O)=O | 27 | 1% | 6
CCOc1ccc(NC(=O)CN2CCN(C(=O)c3ccco3)CC2)cc1S(=O)(=O)N1CCCC1 | -9 | 6% | 40*

Assay outcomes: PubChem, National Center for Advancing Translational Sciences (NCATS)
